Sfp PPTase inh = qHTS Assay for Inhibitors of Bacillus subtilis Sfp phosphopantetheinyl transferase (PPTase) | Biochemical Sfp PPTase activity, qHTS | Potency, µM, for the others: largest response in the series, negative = inhibition, hits mostly inhibitors | 310,000 tested, 3.5% active;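 further: the enzyme is Sfp with the accession as filed and its product quenches rhodamine fluorescence; potency means the concentration at half of the fitted maximal effect; 0% = enzyme reaction without inhibitor and -100% = no enzyme wells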
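Step 1, compound plus 15 nM Sfp-PPTase, 15 min, room temperature. Step 2, add rhodamine-CoA (5 uM) and BHQ-2-YbbR (12.5 uM). Step 3, read 525/598 nm fluorescence at 0 and 30 min.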
JMJD2E inh = qHTS Assay for Inhibitors of Human Jumonji Domain Containing 2E (JMJD2E); Lysine-specific demethylase 4E (Homo sapiens), B2RXH2; JMJD2E catalytic domain, FDH-coupled NADH fluorescence (FDH is formaldehyde dehydrogenase); Potency, µM (highest dose often 57.1 µM), for inactives: at the top dose activity change, negative = inhibition, usual class: inhibitors; 230,000 tested, 1.6% active; active means well fitted inhibition curve with a large enough effect, not every such curve was filed as active; inconclusive means small, poorly fitted or top-dose-only effect, or another doubt; inactive means no such curve, though single readings can be large or run the other way;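 further: potency means the concentration at half of the fitted maximal effect; 0% = wells with enzyme and -100% = buffer wells without enzyme; nearly all actives have a fitted effect of over 50% in size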
Target sequence (B2RXH2 1-337 limits assumed): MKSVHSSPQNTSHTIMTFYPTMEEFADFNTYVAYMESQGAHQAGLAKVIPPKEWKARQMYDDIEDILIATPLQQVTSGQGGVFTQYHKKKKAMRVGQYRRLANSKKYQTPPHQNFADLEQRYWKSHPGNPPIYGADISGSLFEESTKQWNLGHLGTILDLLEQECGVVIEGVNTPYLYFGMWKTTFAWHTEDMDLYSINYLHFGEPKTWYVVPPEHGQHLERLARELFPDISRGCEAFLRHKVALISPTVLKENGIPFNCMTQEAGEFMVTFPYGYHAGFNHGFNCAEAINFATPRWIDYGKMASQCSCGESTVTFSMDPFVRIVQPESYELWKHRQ
miR-21 reporter = qHTS Assay for Modulators of miRNAs and/orActivators of miR-21. HeLa miR-21 FLuc reporter, luciferase, 48 h. AID 2288, 2010. 340,000 tested, under 10 active. Potency, µM (top dose mostly 38.3 µM), inactives show top-dose activity change, positive = activation, actives largely listed as activators;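 further: % of control where 0% means no effect; miR-21 action dims this reporter so a rising signal means less miR-21 action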
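HeLa miR-21-FLuc reporter line, endogenous miR-21; 2000 cells/well in DMEM/10% FBS; compound titration up to ~40uM final, 48 h, 37 degree Celsius; luciferase detection reagent, 15 min lysis, CCD luminescence.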
G9a block = qHTS Assay for Inhibitors of Histone Lysine Methyltransferase G9a; Histone-lysine N-methyltransferase EHMT2 (Homo sapiens), Q96KQ7; G9a H3K9 monomethylation, AlphaScreen, 2 h; Potency, µM (top dose mostly 102 µM), for inactives: top-dose activity, negative = inhibition, actives largely listed as inhibitors; 350,000 tested, 8.8% active; AID 504332, 2011; further: potency means the concentration at half of the fitted maximal effect; on the % scale 0 is the no-effect control and ±100 the full control effect; nearly all actives have a fitted effect of over 75% in size
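Signal arises when biotinylated H3K9 peptide, once monomethylated, bridges streptavidin donor and antibody-captured acceptor beads. Enzyme at 20 nM was preincubated 15 min with test compounds; peptide 500 nM and SAM 20 uM then reacted for 2 h.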
ALDH1A1 inh = qHTS Assay for Inhibitors of Aldehyde Dehydrogenase 1 (ALDH1A1); Potency, µM (series often up to 75.3 µM), for inactives: top-dose activity, negative = inhibition, actives largely listed as inhibitors; 220,000 tested, 7.3% active; AID 1030, 2008; Purified ALDH1A1, NADH fluorescence, propionaldehyde substrate; active means well fitted inhibition curve with a large enough effect, not every such curve was filed as active; inconclusive means small, poorly fitted or top-dose-only effect, or another doubt; inactive means no such curve, though single readings can be large or run the other way;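 further: potency means the concentration at half of the fitted maximal effect; plate controls were no enzyme wells and a reference inhibitor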
Target sequence (P00352 whole entry, looked up): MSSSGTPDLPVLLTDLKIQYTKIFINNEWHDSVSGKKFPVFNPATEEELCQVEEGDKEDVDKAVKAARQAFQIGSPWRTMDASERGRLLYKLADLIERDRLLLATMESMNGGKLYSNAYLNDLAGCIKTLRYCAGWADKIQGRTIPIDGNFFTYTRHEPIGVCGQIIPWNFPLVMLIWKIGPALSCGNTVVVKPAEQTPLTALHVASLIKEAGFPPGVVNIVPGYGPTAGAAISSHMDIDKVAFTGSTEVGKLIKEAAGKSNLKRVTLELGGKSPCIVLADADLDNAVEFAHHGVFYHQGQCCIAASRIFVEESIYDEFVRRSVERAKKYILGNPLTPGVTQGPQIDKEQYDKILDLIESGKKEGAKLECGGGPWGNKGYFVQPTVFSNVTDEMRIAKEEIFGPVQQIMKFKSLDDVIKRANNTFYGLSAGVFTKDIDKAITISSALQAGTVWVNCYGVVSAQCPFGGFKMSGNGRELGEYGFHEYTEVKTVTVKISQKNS
LMNA splice mod = qHTS Assay for Modulators of Lamin A Splicing | HeLa LMNA splicing GFP/RFP minigene ratio, 48 h | Potency, µM (highest dose often 46.1 µM), inactives show at the highest dose ratio change, negative = inhibition, actives largely listed as inhibitors | 200,000 tested, 0.01% active | AID 1487, 2009; active means well fitted inhibition curve with a large enough effect in the signal ratio, with a control signal flat, not every such curve was filed as active; inconclusive means small, poorly fitted or top-dose-only effect, or effect the other way, or a change in a side signal; the % refers to the signal ratio; further: potency means the concentration at half of the fitted maximal effect; on the % scale 0 is the no-effect control and ±100 the full control effect
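S3 HeLa cells stably expressing lamin A-EGFP splicing minigene plus DsRed2, 600 cells/well, 48 h compound exposure at 37C. Laser-scanning cytometry; analysed as GFP (500-530 nm)/RFP (575-640 nm) total intensity ratio; 0.5% DMSO vehicle.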
Numbers without * were called inactive; ? = inconclusive; nt = no result shown; [ ] = remark or other dose. Shown are actives, neighbours in structure and some others; about 13% of the full set was active somewhere. Unless noted, the call rests on the fitted dose curve; in most records, active means well fitted curve in the direction sought with a large enough effect; inconclusive means small, poorly fitted or top-dose-only effect, or another doubt; inactive means no such curve, though single readings can be large; an effect the other way counts as inactive or inconclusive.

SMILES	Sfp PPTase inh	JMJD2E inh	miR-21 reporter	G9a block	ALDH1A1 inh	LMNA splice mod
O=[N+]([O-])c1cccnc1N1CCC(c2cc(-c3ccc(Cl)cc3)n[nH]2)CC1	?	-6.9%	12.5%	8.91µM*	?	?
O=C(O)CSc1nnnn1-c1ccccc1	12.1%	3.9%	-2.3%	-13.4%[12.7 µM]	3.2%	2.0%
CC1=C(C(=O)OCc2cc(C)on2)N2C(=O)[C@@H](NC(=O)OCc3cc(C)on3)[C@H]2SC1	nt	nt	nt	10.1%[0.501 µM]	nt	nt
O=c1c([N+](=O)[O-])c(O)c2cccc3c2n1CCC3	-21.1%	nt	1.2%	79.4µM*	nt	nt
Cc1ccc2nc(C)cc(C(=O)N3CCCC(CO)(Cc4ccccc4C)C3)c2c1 (configuration not stated)	-6.2%	-14.8%	-5.5%	?	-4.2%	11.3%[46 µM]
CSc1[nH]c(=O)c(C(=O)O)cc1C#N	?	?	-2.2%	-40.0%[12.7 µM]	-12.7%	-4.9%
COCCNC(=O)c1cc(-c2ccc(-c3ccccc3)cc2)nc2ccccc12	9.7%	nt	0.2%	18.0%	nt	nt
O=C(Cn1c(=O)oc2cc(S(=O)(=O)N3CCCCCC3)ccc21)Nc1cccc(C(F)(F)F)c1	nt	nt	-0.6%	-30.6%[59 µM]	nt	20.9%[46 µM]
Cc1cc(C(=O)CSc2nnnn2C)c(C)n1CCc1ccc(F)cc1	12.3%	-6.0%	3.1%	21.5%	-0.4%	16.6%
CCc1c2c(nc3ccc(OC)cc13)-c1nc3ccccc3c(=O)n1C2	6.0%	nt	nt	nt	nt	nt
O=C(COc1ccccc1)N(Cc1ccco1)C1CCS(=O)(=O)C1 (configuration not stated)	-3.2%	-0.2%	-7.5%	?	22.4µM*	4.9%
Cc1cccc(-c2nc(CSCC(=O)NCCc3ccc(Cl)cc3)c(C)o2)c1	nt	nt	10.2%	3.8%[59 µM]	nt	nt
COC(=O)[C@@]1(Cc2ccc(OC)cc2)[C@H]2c3cc(C(=O)N(C)C)n(Cc4ccc(C(F)(F)F)nc4)c3C[C@H]2CN1C(=O)c1ccccc1	17.1%	-9.7%	nt	nt	-17.1%	nt
CC(=O)c1ccccc1NC(=O)COC(=O)c1ccccc1NC(=O)c1ccccc1	28.2µM*	-2.2%	-19.5%	5.7%[59 µM]	-2.4%	-11.2%
FC(F)Oc1ccc(NC(=S)NNc2ccnc3cc(Cl)ccc23)cc1	-16.3%	16.9%	-0.6%	39.8µM*	8.91µM*	3.7%[46 µM]
CCCc1cc(-c2n[nH]c(=S)n2CC(C)C)cs1	-9.5%	-20.4%	-9.3%	2µM*	11.2µM*	?
Cc1c(Cl)cccc1-n1nnnc1-c1cccs1	3.8%	2.0%	-2.0%	5.4%[12.7 µM]	11.2µM*	17.7%
COC(=O)CC1C(=O)NCCN1C(=S)NC(=O)c1ccccc1[N+](=O)[O-] (configuration not stated)	79.4µM*	-11.5%	-6.2%	?	-8.6%	-3.9%
c1ccc(-c2nc3ccccc3[nH]2)cc1	19.7%	nt	-46.2%	-2.7%[12.7 µM]	nt	nt
CN(C)c1ccc(CNC(=O)Cc2ccc(NC(=O)N3CCCCc4ccccc43)cc2)cc1	nt	nt	-3.5%	12.6µM*	nt	?
CCCCN(C(=O)c1cccc(S(=O)(=O)N2CCCCC2)c1)C1CCS(=O)(=O)C1 (configuration not stated)	12.0%	nt	1.2%	20.6%	nt	?
Cc1sc2nc(SCC(=O)Nc3c(C)n(C)n(-c4ccccc4)c3=O)n(C)c(=O)c2c1C	50.1µM*	-14.9%	3.6%	?	?	?
CCc1ccc2nc(N(CCN(C)C)C(=O)c3ccc4ncsc4c3)sc2c1	-25.4%	nt	-55.4%	10µM*	nt	nt
O=C(C[n+]1cccc(NC(=O)c2ccccc2)c1)c1cccc([N+](=O)[O-])c1	-13.0%	5.0%	-2.4%	?	9.46µM*	nt
C[C@@H]1NC(=O)c2cc([N+](=O)[O-])cc(I)c2OCC[C@@H](C(N)=O)NC(=O)[C@H](CCCCN)NC1=O	-16.5%	1.9%	3.7%	44.7µM*	?	?
SMILES	Sfp PPTase inh	JMJD2E inh	miR-21 reporter	G9a block	ALDH1A1 inh	LMNA splice mod
CN(Cc1ccccc1)S(=O)(=O)c1cccc2cccnc12	6.1%	0.2%	-10.9%	11.8%	8.91µM*	3.3%
CNC(C)C#Cc1c(-c2cc(OC)c(OC)c(OC)c2)noc1C (configuration not stated)	3.6%	nt	8.6%	31.6µM*	nt	nt
CC(C)(C)C(=O)[C@@H]1[C@@H]2C(=O)N(C3CCCCC3)C(=O)[C@@H]2[C@H]2c3ccccc3C=CN12	-18.3%	?	1.0%	10µM*	20µM*	-2.1%
Oc1c(N=NC(=S)Nc2ccccc2F)c2ccccc2n1Cc1cccc(Cl)c1	11.2%	5.5%	3.1%	?	0.398µM*	-29.4%[46 µM]
O=c1cc(CN2CCN(Cc3ccccc3)CC2)c2ccc(O)c(O)c2o1	79.4µM*	nt	-16.0%	35.5µM*	nt	nt
Cc1cccc(C)c1OCCN1CCCC1	1.8%	nt	-1.0%	25.1µM*	nt	nt
CCOC(=O)C(C)Sc1nnc2ccc3ccccc3n12 (configuration not stated)	nt	nt	-36.5%	-8.6%[59 µM]	nt	-5.4%[46 µM]
CCOc1ccccc1NC(=O)CN1C(=O)COc2ccc(S(=O)(=O)NC3CCCC3)cc21	nt	nt	-2.0%	-26.1%[59 µM]	nt	-9.1%[46 µM]
COc1ccccc1CNC(=O)c1ccc2c(c1)nnn2C1CCCC1	nt	nt	-19.5%	7.0%[59 µM]	nt	nt
COC(=O)C1=C[C@@H](C(=O)OC)C2C3=C(C(=O)[C@@]2(C)NC(=O)c2ccccc2)[C@H](C)[C@@H]2C(=O)NC(=O)[C@@H]2[C@@H]3C1 (some centres not stated)	2.3%	nt	nt	nt	nt	nt
Cc1ccc(NC(=O)CSCC(=O)Nc2nnc(C)s2)cc1	nt	nt	nt	5.2%[59 µM]	nt	nt
Cc1ccc(-n2c(C)cc(C(=O)CSc3nnnn3C)c2C)cc1	?	-5.8%	-13.6%	14.1µM*	?	?
COC(=O)NCC(c1cccnc1)N1CCOCC1 (configuration not stated)	7.9%	?	-3.6%	?	?	0.5%
Cc1ccc(NC(=O)C2CCN(S(=O)(=O)c3ccc4c(c3)CCCC(=O)N4)CC2)c(Br)c1	8.5%	nt	2.8%	23.1%	nt	14.6%[46 µM]
CN(C)c1ccc(C(=S)N2CCN(C(=S)Nc3cccc4ccccc34)CC2)cc1	6.1%	0.7%	-1.3%	-6.3%	15.8µM*	nt
CCOC(=O)c1ccc(N2C(=O)CC(Sc3ncccn3)C2=O)cc1 (configuration not stated)	-19.7%	nt	3.3%	?	nt	nt
CCOC(=O)CNC(=O)N(CCOC)CC1CCCN(C2Cc3ccccc3C2)C1 (configuration not stated)	15.1%	nt	1.3%	55.9%	nt	nt
CS(=O)(=O)N1CCN(c2ccc([N+](=O)[O-])cc2F)CC1	5.7%	-10.6%	1.0%	?	3.16µM*	?

High-throughput results (PubChem)
